# Bioassay records: PubChem, Broad Institute
# Wnt act: Wnt/beta-catenin pathway activation. Wnt/beta-catenin reporter cell assay, activator, plate reader. activation, % at 9.35 µM. 1.2% of 300,000 active. AID 743398; in the data active = activation above about 30%, passing the limit was not always enough;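 note: 0% = neutral control wells and 100% = positive control wells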
# MITF act: activators of MITF-driven TRPM1 promoter activity in SK-MEL-5 cells | SK-MEL-5 TRPM1-promoter luciferase, 24 h; % of positive control, neutral wells = 0 | activation, % at 12.5 µM | 0.75% of 300,000 active;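 active = mean activation of at least 80% with every replicate also reaching 80%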;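 note: 0% = neutral control wells and 100% = parthenolide positive control wells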
# HSF1 activator: increases HSF-1 driven luciferase reporter signal; NIH3T3-HGL HSF-1 luciferase reporter, MG132, 8 h; 100% = twice DMSO control signal; activation, % at 9 µM; 1.7% of 300,000 active;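 active = mean replicate activation of at least 50% with a set share of replicates each reaching 50%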;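 note: 0% = median of the neutral control wells and 100% = twice that signal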
# HSF1 inh: HSF1 inhibition; NIH3T3-HGL HSE-luciferase, MG132-induced, luminescence 8 h; hits give low values; activity change, negative = inhibition, % at 7.5 µM (by protocol); 0.77% of 300,000 active;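 active = more than half of replicate wells show activity change below -50%, luminescence cut by over half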;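 note: luciferase reports HSF-1 transcriptional activity via heat shock element; 0% = median of DMSO wells and -100% = zero luminescence signal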
# esBAF inh: blocks esBAF chromatin remodeling in mouse ES cells; 2% of 350,000 active; reporter increase, % at 12.5 µM; Bmi1-luciferase knock-in reporter, 24 h; 100% = twice the neutral-well signal; in the data active = activation above about 40%;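 note: 0% = median of the plate's neutral control wells and 100% = double that signal; a rise in the Bmi1 reporter signal indicates esBAF inhibition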
# * hit, by the source's call; u = inconclusive; x = not tested or not shown. Only some compounds are listed: those with a hit (about 3.8% of all), similar ones and a draw of the others.
SMILES,Wnt act,MITF act,HSF1 activator,HSF1 inh,esBAF inh
O=C(C[C@@H]1C=C[C@@H](NC(=O)c2cccc(F)c2)[C@@H](CO)O1)Nc1nccs1,x,x,x,x,3
COc1ccc(C(=O)C=Cc2cccs2)c(O)c1,48*,69,x,x,45*
COc1ccc(C(=O)Nc2ccccc2[N+](=O)[O-])cc1S(=O)(=O)N1CCOCC1,14,-22,131*,76,7
Cc1ccc(C(C)C)c(OCC(O)CN2CC(C)OC(C)C2)c1 (stereo not drawn),x,x,5,-6,-7
O=c1oc2c(CN3CCCCC3)c(O)ccc2cc1-c1nc2ccccc2[nH]1,-1,-4,x,x,-4
COc1ccc(Cn2c(C3CC3)nc3ccc(NC(=O)c4cccnc4)cc3c2=O)cc1,x,x,-33,-14,27
CCOC(=O)C1=C(C)NC(=O)NC1c1cc(Br)c(O)c(OC)c1 (stereo not drawn),x,-4,19,22,-12
CO[C@@H]1CC[C@@H]2CCOc3c(C#N)cccc3C(=O)N(C)[C@@H](C)C(=O)N(C)C[C@@H]1O2,x,x,x,x,0
C[C@@H]1CN([C@@H](C)CO)C(=O)c2cc(-c3ccc(F)cc3)cnc2O[C@@H]1CN(C)C(=O)Nc1ccc(F)cc1,x,x,x,x,1
Cc1ccc(NC(=O)c2ccoc2C)cc1C,31*,25,29,5,x
Cc1cccc(C(=O)NNC(=O)c2ccc(O)cc2)c1,3,x,6,2,5
O=C1C=CC(=O)N1c1ccc(Sc2ccc([N+](=O)[O-])cc2)cc1,x,x,82*,42,x
CO[C@@H]1CN(C)C(=O)c2cc(NC(C)=O)ccc2OC[C@H](C)N(C(=O)c2cnccn2)C[C@@H]1C,x,x,x,x,-20
O=C(Nc1ccc(S(=O)(=O)NCC2CCCO2)cc1)c1ccccc1 (stereo not drawn),-2,3,-72,-65*,5
O=C(CSc1nc2c(c(=O)[nH]1)CCC2)Nc1cccc(F)c1,0,0,32,9,-3
Cc1cccc(NC(=S)Nc2ccccn2)c1,60*,26,58*,30,x
C[C@H](CO)N1C[C@H](C)[C@H](CN(C)C(=O)Nc2ccccc2)Oc2ccc(NC(=O)Nc3ccc4c(c3)OCO4)cc2C1=O,x,x,x,x,6
c1ccc2oc(SCc3cn4ccccc4n3)nc2c1,u,37,64*,48,x
Cc1noc(C)c1S(=O)(=O)Nc1ccc2c(c1)C(=O)N([C@@H](C)CO)C[C@@H](C)[C@H](CN(C)S(=O)(=O)c1cccs1)OCCCC[C@@H](C)O2,x,x,x,x,2
CN(C)c1ccc(CNc2ccc3c(c2)ncn3C(C)(C)C)cc1,-3,-3,-62,-54*,7
OC1COC(OCc2ccccc2)C(O)C1O (stereo not drawn),-1,4,22,2,3
C(=C\c1ccccc1)/C=N/Nc1nc2ccccc2[nH]1,90*,26,41,11,x
O=C(CSc1nc2ccccc2s1)N1c2ccccc2Sc2ccc(Cl)cc21,x,1,19,22,-1
Cc1ccc(NC(=O)c2cnn(-c3ccccc3)c2C)c(C)c1,45*,68,23,12,40
C[C@@H]1CN([C@H](C)CO)C(=O)c2cc(N(C)C)ccc2O[C@@H](C)CCCCO[C@@H]1CN(C)S(C)(=O)=O,x,x,x,x,-2
SMILES,Wnt act,MITF act,HSF1 activator,HSF1 inh,esBAF inh
CCN1C(=O)c2ccccc2S(=O)c2ccc(C(=O)N3CCCC3)cc21 (stereo not drawn),-2,-10,-88,-85*,3
COc1cc2ccccc2cc1C(=O)Nc1ccc(C)cc1,12,x,39,21,46*
C[C@@H]1CN([C@@H](C)CO)C(=O)c2cc(N(C)C)ccc2O[C@@H](C)CCCCO[C@H]1CN(C)Cc1ccc2c(c1)OCO2,x,x,x,x,-8
O=[N+]([O-])c1cccc(-c2nnc(-c3ccccc3)o2)c1,46*,51,-84,-78*,x
CC(C)NC(=O)N(C)C[C@H]1Oc2cc(C#CCN(C)C)ccc2S(=O)(=O)N([C@H](C)CO)C[C@H]1C,x,x,x,x,1
Cc1ccc(S(=O)(=O)N(C)C[C@@H]2Oc3ccc(NC(=O)Nc4c(C)noc4C)cc3C(=O)N([C@H](C)CO)C[C@H]2C)cc1,x,x,x,x,-1
COc1cc(N)c(Br)cc1C(=O)O,1,14,0,4,1
CCc1ccc2c(COC(=O)c3n[nH]c4ccccc34)cc(=O)oc2c1,x,x,u,50,77*
N/C(=N\OC(=O)c1ccc2ccccc2c1)c1ccccn1,-26,-32,-89,-85*,-86
CCc1ccc(NC(=O)CSC2=C(C#N)C(c3ccc4c(c3)OCO4)CC(=O)N2)cc1 (stereo not drawn),x,-9,64*,29,3
C[C@H](CO)N1C[C@H](C)[C@H](CN(C)Cc2ccccn2)Oc2cc(-c3ccc(C#N)cc3)ccc2S1(=O)=O,x,x,x,x,-8
CC=Cc1ccc2n(c1=O)C[C@H]1[C@H](CO)[C@@H](C(=O)NCC(F)(F)F)[C@@H]2N1C(C)=O (mixture of isomers),x,x,x,x,-1
Cc1ccc(C(NC(=O)/C=C\c2ccc3c(c2)OCO3)C(=O)Nc2ccc3c(c2)OCO3)cc1 (stereo not drawn),x,3,99*,39,x
CN1C(=O)C2(Oc3ccccc3C3CC(c4ccccc4)=NN32)c2ccccc21 (stereo not drawn),x,40,76*,47,95*
CCOC(=O)c1csc(COc2ccc(OC)cc2)n1,1,20,64*,22,25
Cc1cc(C(=O)Nc2cccc3cccnc23)ccc1[N+](=O)[O-],8,5,45,23,49*
CCS(=O)(=O)N1CCN(C(=O)c2ccccc2)CC1,x,-6,-88,-86*,5
CN1CCN(CC(=O)n2c3c(c4ccccc42)CCCC3)CC1,x,-11,-72,-64*,-7
Cc1ccccc1NC(=O)C(=Cc1ccc(C(=O)O)cc1)C(=O)Nc1ccccc1C,-8,-49,146*,85,x
O=C1c2cccc3c([N+](=O)[O-])ccc(c23)C(=O)N1O,2,-46,52*,28,-9
Cc1cc(Nc2ccc3c(c2)OCCO3)c2cc(Cl)ccc2n1,x,-25,-58,-58*,x
COCC#Cc1cnc2c(c1)C(=O)N([C@@H](C)CO)C[C@@H](C)[C@H](CN(C)C(=O)c1cccc(F)c1)O2,x,x,x,x,-2
C[C@@H]1CN([C@H](C)CO)C(=O)CCCn2cc(nn2)CO[C@H]1CN(C)Cc1cccc2c1OCCCO2,x,x,x,x,-6
C[C@@H]1CCCCO[C@H](CN(C)CC2CCCCC2)[C@H](C)CN([C@H](C)CO)C(=O)c2cc(NS(=O)(=O)c3ccc(Cl)cc3)ccc2O1,x,x,x,x,0
COc1ccc(NC(=O)c2cc(Br)c(Br)s2)cn1,22,41,7,5,35
